This is part of a sample that, as a whole, favours compounds with a hit. Of some 83,000 tested, about 20% had one in any assay.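 Growth was measured after 48 h exposure to one concentration of compound in 96-well plates. Values under 10 count as active.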 Unmarked numbers belong to inactive results. Active and inactive are the calls of the source.

The assay relates to OVCAR-5 ovarian. Description: NCI-60 one-dose screen, 48 h (100 = growth as untreated, 0 = no growth, -100 = all killed). The settings on record: 10 µM unless noted. On the procedure:
Growth inhibition of the OVCAR-5 human tumor cell line is measured as a screen for anti-cancer activity. Cells are grown in 96 well plates and exposed to the test compound for 48 hours. Compounds are tested at a single concentration, which is 10^-5 M for most compounds. The reported endpoint is percent growth (GI% or GIPRCNT), where numbers from 0 - 100% represent growth inhibition, and numbers from -100% - 0 represent cell death. For example, a value of 40 represents 60% growth inhibition. A value of 0 means no net growth occurred over the course of the experiment. A value of -40 indicates 40% of cells at the beginning of the experiment died by the end of the experiment. A value of -100 means all cells are dead at the end of the experiment.
NCI-60 Human Tumor Cell Lines Screen was performed using the standard one-dose NCI protocol, which is described in more detail at https://dtp.cancer.gov/discovery_development/nci-60/default.htm.
Compounds with GIPRCNT values below 10 were considered active. Activity score was based on GIPRCNT using the following formula: […]
Score is 0 for GIPRCNT values of 100 or above, 50 for GIPRCNT values of 0, and 100 for GIPRCNT values of -100.
For the compound `CCN=C1C=CC(=C(c2ccc(N(C)C)cc2)c2ccc(N(C)C)cc2)c2ccccc21`, the growth was 4.09% (active).

Take `Cc1ccc(O)c(NC(=O)c2ccc(CNc3ccnc(C(F)(F)F)c3)cc2)c1`: the growth was 76.9%. With `CC(O)c1ncc(/C=C2\SC(=S)N(Cc3ccccc3)C2=O)s1` (stereo not given), the growth is 98.6%. As for `O=C(CSc1nnc2sc(Nc3cccc(Cl)c3)nn12)c1ccc(F)cc1`, the growth was 95.1%. Turning to `CC1(C)CC[C@]2(C(=O)N3CCOCC3)CC[C@]3(C)C(=CC[C@@H]4[C@@]5(C)C/C(=C/c6ccncc6)C(=O)C(C)(C)[C@@H]5CC[C@]43C)[C@@H]2C1`, the growth is 30.3%.

For the compound `c1ccc(CCc2ccccc2-c2cc(-c3ccccc3)on2)cc1`, the growth was 89.9%. `COc1ccc(-c2cc(C(=O)N3N=C(c4ccc(N)cc4)CC3c3ccccc3)c3ccccc3n2)cc1` (stereo not given): the growth was 64.7%. As for `N#Cc1c(-c2ccccc2)nc2c(c(-c3ccccc3)nn2-c2ccccc2)c1-c1ccc(N2CCOCC2)cc1`, the figure is 102%; as for `N#Cc1c(-c2cccc([N+](=O)[O-])c2)cc(-c2ccc(Nc3nc(Nc4ccc(F)cc4)nc(Nc4ccc(F)cc4)n3)cc2)nc1N`, 102%; as for `N#C/C(=C\c1ccc(-c2ccc(Cl)cc2)o1)c1ccc(Cl)cc1`, 68.1%. As for `Oc1c(I)cc(-c2nc3ccccc3s2)cc1CN(Cc1ccccn1)Cc1ccccn1`, the figure is 49.7%; as for `Cc1cc2oc(=O)cc(CP(=O)(O)O)c2cc1O`, 94%; as for `CS(=O)(=O)Cc1cnc(C2OCCO2)s1`, 106%. As for `COc1cc2c(/C=C3\C(=O)Nc4ccccc43)c(C(=O)O)[nH]c2cc1C`, the figure is 59.1%; as for `Cc1[nH]c(C(=O)Nc2ccc(C(N)=O)cc2NC(C)C)c(Cl)c1Cl`, 104%. Take `O=C(Cn1nnc2ccccc21)N/N=C/c1ccccc1F`: the growth was 108%. Turning to `Cn1cc(-c2nonc2-c2c[nH]c3ccccc23)c2ccccc21`, the growth is 25.9%. As for `CCOC(=O)c1c(C)c2c(n1C)CSc1cc(S(=O)(=O)c3ccccc3)c(=O)[nH]c1-2`, the figure is 62.4% [100 µM]; as for `CC/C(Cc1ccccc1)=C(\c1ccc(OCCN2CCCCCC2)cc1)c1ccc(OC(=O)NCc2ccccc2)cc1`, 80.9%; as for `N=C(N)c1ccc(-c2ccc(-c3ccc(Cl)cc3Cl)s2)cc1F`, -7.4% (active). Consider `CCCCNC1=C(OCC)C(=O)c2ccccc2C1=O`, for which the growth is 150%. As for `CC[C@H](C)[C@H](NC(=O)[C@H](CCCNC(=N)N)NC(=O)[C@H](Cc1c[nH]c2ccccc12)NC(=O)[C@@H](NC(=O)[C@H](CCCCN)NC(=O)[C@H](CCCCN)NC(=O)[C@@H](NC(=O)[C@@H](NC(=O)[C@@H](NC(=O)[C@H](CCCCN)NC(=O)[C@H](Cc1ccccc1)NC(=O)[C@H](CCCCN)NC(=O)[C@H](CCCCN)NC(=O)[C@H](Cc1ccccc1)NC(=O)[C@@H](NC(=O)[C@@H](N)CCCCN)[C@@H](C)CC)[C@@H](C)O)[C@@H](C)CC)[C@@H](C)CC)C(C)C)C(=O)N[C@@H](Cc1ccccc1)C(=O)NCC(=O)N[C@@H](CCCNC(=N)N)C(=O)N[C@@H](Cc1ccccc1)C(N)=O`, the figure is -46.1% (active); as for `COc1ccc(-c2nnc(SCC(=O)Nc3ccc(/C(C)=N\O)cc3)n2-c2ccccc2)cc1OC`, 97%. As to `COc1cc(/C=C\c2cc(/C=C\c3ccc(O)c(OC)c3)n(C(=O)CNc3ccc(Cl)cc3)n2)ccc1O`, the growth was 86.9%. As for `Cc1ccc2[nH]c(=O)c3c(c2c1)OC(N)=C(C#N)C31C(=O)c2cccc3cccc1c23` (stereo not given), the figure is 97.4%. With `O=C(Nc1ccccc1)c1sc(-c2ccccc2)cc1O`, the growth is 94.2%. On to `Nc1ncnc2c1c(-c1ccc(Oc3ccccc3)cc1)nn2CC1SSCC1O` (stereo not given), for which the growth is 81.4%. Take `CC(/C=C1\SC(=S)N(CC(=O)NC(Cc2c[nH]c3ccccc23)C(=O)O)C1=O)=C\c1ccccc1` (stereo not given): the growth was 102%. In the case of `Cc1ncc(C(=O)Nc2ccc(CN3CCN(C)CC3)c(C(F)(F)F)c2)cc1C#Cc1cnc(N)c2ccncc12`, the growth is -13.6% (active). As for `CC(C(=O)O)n1c(O)c(C=Nc2cccnc2)sc1=S` (stereo not given), the figure is 98.9%; as for `COc1ccc(Nc2ncccc2NC(=O)c2cn(Cc3cccc(Oc4ccccc4)c3)nn2)cc1OC`, 111%. As to `Cc1ccc(C)c2c1C(O)(C#Cc1ccccc1)c1ccccc1C2(O)C#Cc1ccccc1` (stereo not given), the growth is 81.3%. Take `Cc1ccc(C(=O)c2ccc(CC(=O)N/N=C/c3ccc(O)cc3O)n2C)cc1`: the growth was 63.4%. Regarding `COC(=O)C1=C(C)NC(C)=C(C(=O)OCC(C)C)C1c1ccccc1[N+](=O)[O-]` (stereo not given), the growth was 98.7%. Take `O=C(O)C1CN(c2cccc(Cl)c2)N(c2cccc(Cl)c2)C1=O` (stereo not given): the growth was 75.3%. Regarding `CN1CCN(CCOc2ccc(-c3cnc4c(-c5ccc(C(F)(F)F)cc5)cnn4c3)cc2)CC1`, the growth is 79.7%. Regarding `Cc1ccc(-c2csc(NC(=O)N3CCN(c4cc5c(cc4F)c(=O)c(C(=O)O)cn5C4CC4)CC3)n2)cc1`, the growth is 23.2%.

With `CC(=O)c1c(Nc2ccc(F)c(F)c2F)[nH]c2c(F)cc(F)cc2c1=O`, the growth is 12.8%. Consider `FC(F)(F)c1[nH]ncc1-c1nc2c(N3CCCCC3)cc3[nH]ncc3c2c2c1CCCC2`, for which the growth was 6.62% (active).

With `CC(=O)N(Cc1ccccc1)c1nc2ccc(O)c(CN(C)C)c2s1`, the growth was 100%.

Values taken from PubChem BioAssay (NCI).
